“And” between values parts separate entries of the source, which are not always exact repeats. Identical values can stand only once. Results filed as inconclusive are left out. A call without a number means that no potency is given here. The source holds several records for some structures; these can differ, active in one and inactive in another. The source made the active and inactive calls. Unless noted, calls come from the whole dose curve; as a rule, active = well fitted curve in the direction sought with a large enough effect in the repeat runs; inconclusive = weak or mixed curves; inactive = no such curve, though single readings can be large; an effect the other way counts as inactive or inconclusive.
How the values were obtained:
[1] = qHTS assay to test for compound auto fluorescence at 460 nm (blue) in HEK293 cell free culture (AID 720681)
Outline: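 Test compounds were pinned into cell-free culture medium (DMEM with 10% FBS) and fluorescence was read directly at Ex/Em 405/460 nm. Signals were expressed as fluorescence equivalents of triamterene, with DMSO vehicle as control.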

[2] = qHTS assay to test for compound auto fluorescence at 535 nm (green) in HEK293 cell free culture (AID 720682)
Outline: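 Fluorescein serves as the green reference fluorophore; each compound's intrinsic emission at 535 nm (excitation 485 nm) is reported as an equivalent amount of that dye, measured in serum-containing DMEM without cells.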

[3] = qHTS assay to test for compound auto fluorescence at 590 nm (red) in HEK293 cell free culture (AID 720683)
Outline: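 Tox21 10K library compounds were pinned into cell-free DMEM with 10% FBS and fluorescence was read at excitation 540 nm. Activity is expressed as Rose Bengal sodium equivalency.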

[4] = qHTS assay to test for compound auto fluorescence at 590 nm (red) in HepG2 cell free culture (AID 720684)
Outline: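 Red fluorescence (540 nm excitation, 590 nm emission) was measured after compound transfer into cell-free MEM supplemented with 10% FBS. Values are equivalencies against Rose Bengal sodium.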

[5] = qHTS assay to test for compound auto fluorescence at 460 nm (blue) in HepG2 cell free culture (AID 720685)
Outline: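 Compound (23 nL) or DMSO pinned into cell-free MEM with 10% FBS; blue fluorescence read at 405/460 nm excitation/emission, expressed as auto-fluorescence equivalency to triamterene.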

[6] = qHTS assay to test for compound auto fluorescence at 535 nm (green) in HepG2 cell free culture (AID 720686)
[7] = qHTS assay to test for compound auto fluorescence at 460 nm (blue) in HepG2 cells (AID 720687)
Outline: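 Cells (2,000/well in MEM with 10% FBS) attached overnight at 37 C, then were exposed to compound or DMSO for 1 hr at 37 C, 5% CO2. Fluorescence read at Ex/Em 405/460 nm, expressed as triamterene-equivalent signal.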

[8] = molecular target: Glucocorticoid receptor (Homo sapiens) (UniProt P04150); assay: qHTS assay to identify small molecule agonists of the glucocorticoid receptor (GR) signaling pathway (AID 720691; active = well fitted activation curve with a large enough effect in the signal ratio in the repeat runs, not every such curve was filed as active; the % refers to the signal ratio); conditions: GR-bla HeLa, beta-lactamase reporter ratio, 18 h; activation: at 62.4 µM (top of the series) unless noted
Outline: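 Agonist mode in a HeLa line carrying a GRE-controlled beta-lactamase reporter. Compounds act for 18 h at 37 C before a 2 h room-temperature FRET substrate step and fluorescence reading.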

[9] = molecular target: Glucocorticoid receptor (Homo sapiens) (UniProt P04150); assay: qHTS assay to identify small molecule antagonists of the glucocorticoid receptor (GR) signaling pathway (AID 720692; active = well fitted inhibition curve with a large enough effect in the signal ratio in the repeat runs, not every such curve was filed as active; the % refers to the signal ratio; note: potency is the fitted concentration of half-maximal effect)
Outline: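 Cells plated, rested 4 h at 37 C/5% CO2; compounds in DMSO pin-transferred; dexamethasone added to 5 nM final; 18 h at 37 C; B/G FRET substrate added, 2 h room temperature; fluorescence measured.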

[10] = qHTS assay to identify small molecule antagonists of the glucocorticoid receptor (GR) signaling pathway - cell viability counter screen (AID 720693); note: nearly all actives have a fitted effect of over 55% in size
[11] = qHTS assay for identifying genotoxic compounds that show differential cytotoxicity against isogenic chicken DT40 cell lines with known DNA damage response pathways - wild type cell line (AID 743012); note: nearly all actives have a fitted effect of over 60% in size; note: potency is the fitted concentration of half-maximal effect
Outline: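 Cells (DT40 wild type, 300/well) are treated with DMSO-dissolved compounds after a ~0.5 h pre-incubation and kept 40 h at 37 C/5% CO2. Viability is then measured by CellTiter-Glo luminescence following 30 min at room temperature.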

[12] = qHTS assay for identifying genotoxic compounds that show differential cytotoxicity against isogenic chicken DT40 cell lines with known DNA damage response pathways - Rev3 mutant cell line (AID 743014); note: nearly all actives have a fitted effect of over 55% in size; note: potency is the fitted concentration of half-maximal effect
[13] = qHTS assay for identifying genotoxic compounds that show differential cytotoxicity against isogenic chicken DT40 cell lines with known DNA damage response pathways - Rad54/Ku70 mutant cell line (AID 743015); note: nearly all actives have a fitted effect of over 60% in size; note: potency is the fitted concentration of half-maximal effect
[14] = qHTS assay to identify small molecule antagonists of the androgen receptor (AR) signaling pathway - cell viability counter screen (AID 743033; note: nearly all actives have a fitted effect of over 45% in size; note: potency is the fitted concentration of half-maximal effect)
[15] = qHTS assay to identify small molecule antagonists of the androgen receptor (AR) signaling pathway using the MDA cell line - cell viability counter screen (AID 743041; note: nearly all actives have a fitted effect of over 45% in size; note: potency is the fitted concentration of half-maximal effect)
Outline: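 MDA-kb2 AR-luc human breast carcinoma cells (MMTV-luciferase, AR/GR responsive) were treated with compounds plus R1881 agonist for 16 h at 37 °C. Viability was read as CellTiter-Fluor fluorescence in the same wells as the reporter assay.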

[16] = molecular target: Androgen receptor (Homo sapiens) (UniProt P10275); assay: qHTS assay to identify small molecule antagonists of the androgen receptor (AR) signaling pathway (AID 743035; active = well fitted inhibition curve with a large enough effect in the signal ratio in the repeat runs, not every such curve was filed as active; the % refers to the signal ratio)
Outline: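 Antagonism is scored as loss of R1881-driven beta-lactamase reporter expression in HEK293 cells carrying the reporter under a UAS element, after 16 h co-treatment at 37C and a 2 h room-temperature FRET substrate read.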

[17] = molecular target: Androgen receptor (Homo sapiens) (UniProt P10275); assay: qHTS assay to identify small molecule agonists of the androgen receptor (AR) signaling pathway (AID 743036; active = well fitted activation curve with a large enough effect in the signal ratio in the repeat runs, with a control signal flat, not every such curve was filed as active; the % refers to the signal ratio)
Outline: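 Fluorescence from a beta-lactamase FRET substrate served as read-out in AR-UAS-bla GripTite HEK293 cells. Cells were treated with DMSO-dissolved compounds for 16 h at 37C, then with LiveBLAzer B/G substrate for 2 h at room temperature.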

[18] = molecular target: Androgen receptor (Homo sapiens) (UniProt P10275); assay: qHTS assay to identify small molecule agonists of the androgen receptor (AR) signaling pathway using the MDA cell line (AID 743040; note: nearly all actives have a fitted effect of over 20% in size)
Outline: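 MDA-kb2 breast carcinoma cells stably carrying an MMTV-driven luciferase reporter (AR- and GR-responsive) were seeded and held 5 h at 37C, 0% CO2, then exposed to compounds in DMSO for 16 h. Luminescence was read 30 min after ONE-Glo addition.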

[19] = molecular target: Androgen receptor (Homo sapiens) (UniProt P10275); assay: qHTS assay to identify small molecule antagonists of the androgen receptor (AR) signaling pathway using the MDA cell line (AID 743042; note: nearly all actives have a fitted effect of over 55% in size)
Outline: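 MDA-kb2 cells (human breast carcinoma, stably carrying an MMTV-luciferase reporter responsive to AR and GR) were plated at 3,000 cells/well and preincubated 5 hr at 37C, then given compound plus R1881 agonist for 16 h. ONE-Glo luminescence was read.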

Sequence of Androgen receptor (Homo sapiens) (P10275 whole entry, looked up): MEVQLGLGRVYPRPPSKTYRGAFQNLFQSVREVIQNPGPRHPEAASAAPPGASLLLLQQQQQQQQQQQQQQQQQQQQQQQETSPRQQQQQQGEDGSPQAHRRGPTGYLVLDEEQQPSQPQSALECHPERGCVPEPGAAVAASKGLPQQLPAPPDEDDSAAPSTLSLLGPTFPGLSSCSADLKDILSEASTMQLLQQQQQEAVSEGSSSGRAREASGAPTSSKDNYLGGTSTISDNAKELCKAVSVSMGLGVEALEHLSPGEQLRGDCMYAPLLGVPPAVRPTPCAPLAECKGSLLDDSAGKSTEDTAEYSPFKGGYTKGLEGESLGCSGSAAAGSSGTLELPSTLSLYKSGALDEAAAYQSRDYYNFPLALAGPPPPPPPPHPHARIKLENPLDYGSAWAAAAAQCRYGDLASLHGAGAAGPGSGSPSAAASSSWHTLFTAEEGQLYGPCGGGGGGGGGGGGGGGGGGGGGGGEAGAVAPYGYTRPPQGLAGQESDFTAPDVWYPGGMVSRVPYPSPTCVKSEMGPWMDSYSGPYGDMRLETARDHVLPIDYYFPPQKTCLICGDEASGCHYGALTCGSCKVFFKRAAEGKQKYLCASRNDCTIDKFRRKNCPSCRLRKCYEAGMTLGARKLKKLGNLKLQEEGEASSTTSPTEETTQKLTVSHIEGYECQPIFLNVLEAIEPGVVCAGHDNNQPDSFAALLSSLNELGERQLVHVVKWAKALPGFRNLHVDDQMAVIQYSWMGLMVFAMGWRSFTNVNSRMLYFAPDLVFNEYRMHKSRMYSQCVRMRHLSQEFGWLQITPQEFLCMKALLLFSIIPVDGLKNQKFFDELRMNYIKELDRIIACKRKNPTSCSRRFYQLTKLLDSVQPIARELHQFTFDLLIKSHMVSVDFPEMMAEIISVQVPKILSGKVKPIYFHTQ
Sequence of Glucocorticoid receptor (Homo sapiens) (P04150 whole entry, looked up): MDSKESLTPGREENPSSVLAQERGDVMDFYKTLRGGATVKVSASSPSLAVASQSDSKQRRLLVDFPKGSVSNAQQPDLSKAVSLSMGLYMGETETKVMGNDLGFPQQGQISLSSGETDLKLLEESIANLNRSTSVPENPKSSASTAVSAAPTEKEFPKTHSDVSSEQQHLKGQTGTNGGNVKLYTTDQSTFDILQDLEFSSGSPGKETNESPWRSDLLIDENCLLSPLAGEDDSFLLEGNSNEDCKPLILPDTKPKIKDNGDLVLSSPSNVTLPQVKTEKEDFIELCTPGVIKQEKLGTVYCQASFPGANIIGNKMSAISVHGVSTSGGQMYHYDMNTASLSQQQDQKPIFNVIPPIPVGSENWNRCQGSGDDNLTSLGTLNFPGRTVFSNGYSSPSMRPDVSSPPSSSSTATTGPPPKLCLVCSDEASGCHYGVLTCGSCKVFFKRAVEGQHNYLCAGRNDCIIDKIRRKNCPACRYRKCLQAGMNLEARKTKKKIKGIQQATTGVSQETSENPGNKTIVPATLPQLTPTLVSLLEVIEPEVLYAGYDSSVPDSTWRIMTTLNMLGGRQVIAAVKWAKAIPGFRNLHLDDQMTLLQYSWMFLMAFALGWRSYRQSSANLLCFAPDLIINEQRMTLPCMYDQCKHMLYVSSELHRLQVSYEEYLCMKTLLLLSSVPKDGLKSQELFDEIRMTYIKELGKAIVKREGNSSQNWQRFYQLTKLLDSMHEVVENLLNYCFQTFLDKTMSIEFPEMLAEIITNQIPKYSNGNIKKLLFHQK

Cc1cc(O)cc(C)c1Cl
Potency [1]: inactive
outcome [2]: inactive
outcome [3]: inactive
outcome [4]: inactive
Potency [5]: inactive
outcome [6]: inactive
outcome [7]: inactive
Potency [8]: inactive
Potency [9]: inactive
Potency [10]: inactive
Potency [11]: inactive
Potency [12]: inactive
Potency [13]: inactive
Potency [14]: inactive
Potency [15]: inactive

CCCCCCCCCCCCN
Potency [1]: inactive
outcome [2]: inactive
outcome [3]: inactive
outcome [4]: inactive
Potency [5]: inactive
outcome [6]: inactive
Potency [8]: inactive
Potency [9]: inactive
Potency [10]: inactive
Potency [11]: inactive and 15.4 µM (active)
Potency [12]: inactive and 21.7 µM (active)
Potency [13]: inactive and 19.3 µM (active)
Potency [14]: inactive and 54.9 µM (active)

CCCCC(CC)COC(=O)CCCCCCCC(=O)OCC(CC)CCCC (stereo not drawn)
Potency [1]: inactive
outcome [2]: inactive
outcome [3]: inactive
Potency [5]: inactive
outcome [6]: inactive
outcome [7]: inactive
Potency [8]: inactive
Potency [9]: inactive
Potency [10]: inactive
Potency [11]: inactive
Potency [12]: inactive
Potency [13]: inactive
Potency [14]: inactive
Potency [15]: inactive

Nc1c(S(=O)(=O)O)cc(Br)c2c1C(=O)c1ccccc1C2=O
Potency [1]: inactive
outcome [2]: inactive
outcome [3]: inactive
outcome [4]: inactive
Potency [5]: inactive
outcome [6]: inactive
Potency [10]: inactive
Potency [11]: inactive
Potency [12]: inactive
Potency [13]: inactive
Potency [14]: inactive
Potency [15]: 30.6 µM (active)

O=C(O)c1ccc([N+](=O)[O-])cc1
Potency [1]: inactive
outcome [2]: inactive
outcome [3]: inactive
outcome [4]: inactive
Potency [5]: inactive
outcome [6]: inactive
Potency [8]: inactive
Potency [9]: inactive
Potency [10]: inactive
Potency [11]: inactive
Potency [12]: inactive
Potency [13]: inactive
Potency [14]: inactive
Potency [15]: inactive

C[C@@H]1O[C@@H](OC[C@H]2O[C@@H](Oc3c(-c4ccc(O)c(O)c4)oc4cc(O)cc(O)c4c3=O)[C@H](O)[C@@H](O)[C@@H]2O)[C@H](O)[C@H](O)[C@H]1O
Potency [1]: inactive
outcome [2]: inactive
outcome [3]: inactive
outcome [4]: inactive
Potency [5]: inactive
outcome [6]: inactive
outcome [7]: inactive
Potency [8]: inactive
Potency [9]: inactive
Potency [10]: inactive
Potency [11]: inactive
Potency [12]: inactive
Potency [13]: inactive
Potency [14]: inactive
outcome [16]: inactive
outcome [17]: inactive
outcome [18]: inactive
Potency [15]: inactive
outcome [19]: inactive

ClC1=C(Cl)C(Cl)(Cl)C(Cl)=C1Cl
Potency [1]: inactive
outcome [2]: inactive
outcome [3]: inactive
Potency [5]: inactive
outcome [6]: inactive
Potency [8]: inactive
Potency [9]: 13.8 µM (active)
Potency [10]: inactive
Potency [11]: inactive and 770 nM (active)
Potency [12]: inactive and 864 nM (active)
Potency [13]: inactive and 770 nM (active)
Potency [14]: inactive
Potency [15]: inactive

C/C=C(C)/C=C/C=C(C)C
Potency [1]: inactive
outcome [2]: inactive
outcome [3]: inactive
Potency [5]: inactive
outcome [6]: inactive
Potency [10]: inactive
Potency [11]: 61.1 µM (active)
Potency [13]: 54.5 µM (active)
Potency [14]: inactive
Potency [15]: inactive

OC[C@@H](O)[C@@H](O)[C@H](O)[C@@H](O)CO
Potency [1]: inactive
outcome [2]: inactive
outcome [3]: inactive
outcome [4]: inactive
Potency [5]: inactive
outcome [6]: inactive
Potency [10]: inactive
Potency [11]: inactive
Potency [12]: inactive
Potency [13]: inactive
Potency [14]: inactive
Potency [15]: inactive

O=[N+]([O-])c1cccc(Cl)c1
Potency [1]: inactive
outcome [2]: inactive
outcome [3]: inactive
outcome [4]: inactive
Potency [5]: inactive
outcome [6]: inactive
outcome [7]: inactive
Potency [10]: inactive
Potency [11]: inactive
Potency [12]: inactive
Potency [13]: inactive
Potency [14]: inactive
Potency [15]: inactive

O=C(c1ccc(O)cc1)c1ccc(O)cc1O
Potency [1]: inactive
outcome [2]: inactive
outcome [3]: inactive
outcome [4]: inactive
Potency [5]: inactive
outcome [6]: inactive
Potency [8]: inactive
Potency [10]: inactive
Potency [11]: inactive
Potency [12]: inactive
Potency [14]: inactive
Potency [15]: inactive

Oc1ccc2ccccc2c1
Potency [1]: inactive
outcome [2]: inactive
outcome [3]: inactive
outcome [4]: inactive
Potency [5]: inactive
outcome [6]: inactive
outcome [7]: inactive
Potency [8]: inactive
Potency [9]: inactive
Potency [10]: inactive
Potency [11]: inactive
Potency [12]: inactive
Potency [13]: inactive
Potency [14]: inactive
outcome [17]: inactive
outcome [18]: inactive
Potency [15]: inactive
outcome [19]: inactive

O=c1c(-c2ccc(O)cc2)coc2cc(O)ccc12
Potency [1]: inactive
outcome [2]: inactive
outcome [3]: inactive
outcome [4]: inactive
Potency [5]: inactive
outcome [6]: inactive
outcome [7]: inactive
Potency [8]: inactive
Potency [10]: inactive
Potency [12]: inactive
Potency [13]: inactive
Potency [14]: inactive
outcome [18]: inactive
Potency [15]: inactive
outcome [19]: inactive

CC(C)(CO)COC(=O)C(C)(C)CO
Potency [1]: inactive
outcome [2]: inactive
outcome [3]: inactive
Potency [5]: inactive
outcome [6]: inactive
Potency [8]: inactive
Potency [9]: inactive
Potency [10]: inactive
Potency [11]: inactive
Potency [12]: inactive
Potency [13]: inactive
Potency [14]: inactive
outcome [16]: inactive
outcome [17]: inactive
outcome [18]: inactive
Potency [15]: inactive
outcome [19]: inactive

O=C(Cl)c1c(Cl)c(Cl)c(C(=O)Cl)c(Cl)c1Cl
Potency [1]: inactive
outcome [2]: inactive
outcome [3]: inactive
outcome [4]: inactive
Potency [5]: inactive
outcome [6]: inactive
Potency [8]: inactive
Potency [9]: inactive
Potency [10]: inactive
Potency [11]: inactive
Potency [12]: inactive
Potency [13]: inactive
Potency [14]: inactive
Potency [15]: inactive

CCCCOCCOCCOC(=O)CCCCC(=O)OCCOCCOCCCC
Potency [1]: inactive
outcome [2]: inactive
outcome [3]: inactive
outcome [4]: inactive
Potency [5]: inactive
outcome [6]: inactive
Potency [8]: inactive
Potency [9]: inactive
Potency [10]: inactive
Potency [11]: inactive
Potency [12]: inactive
Potency [13]: inactive
Potency [14]: inactive
Potency [15]: inactive

O=S(=O)(O)CCS
Potency [1]: inactive
outcome [2]: inactive
outcome [3]: inactive
Potency [5]: inactive
outcome [6]: inactive
Potency [8]: inactive
Potency [9]: inactive
Potency [10]: inactive
Potency [11]: inactive
Potency [12]: inactive
Potency [13]: inactive
Potency [14]: inactive
Potency [15]: inactive

Reference: PubChem BioAssay (Tox21)
